“And” between values parts separate entries of the source, which are not always exact repeats. Identical values can stand only once. Screen size: about 340,000 compounds; about 2,100 (0.62%) were called active.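 How the source made its calls: active means first-screen hits whose inhibition reached a set limit at any dose in the follow-up dose series; inconclusive means inhibition above the set first-screen limit but never retested; inactive means the rest.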 Only a sample is shown. Potency and affinity values are given separately.
target: Rac GTPase-activating protein 1 (Homo sapiens) (UniProt Q9H0H5); assay: MgcRacGAP GTPase-activating activity inhibitors, confirmation, biochemical, ADP Hunter fluorescence, primary and confirmatory (AID 624330); settings: MgcRacGAP-stimulated Rac1 GTP hydrolysis, at 30 µM, active compounds read high, GST-tagged Rac1 F28L mutant substrate;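 further: fluorescence reports GDP produced by GAP-driven GTP hydrolysis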
Sequence (Q9H0H5 whole entry, looked up): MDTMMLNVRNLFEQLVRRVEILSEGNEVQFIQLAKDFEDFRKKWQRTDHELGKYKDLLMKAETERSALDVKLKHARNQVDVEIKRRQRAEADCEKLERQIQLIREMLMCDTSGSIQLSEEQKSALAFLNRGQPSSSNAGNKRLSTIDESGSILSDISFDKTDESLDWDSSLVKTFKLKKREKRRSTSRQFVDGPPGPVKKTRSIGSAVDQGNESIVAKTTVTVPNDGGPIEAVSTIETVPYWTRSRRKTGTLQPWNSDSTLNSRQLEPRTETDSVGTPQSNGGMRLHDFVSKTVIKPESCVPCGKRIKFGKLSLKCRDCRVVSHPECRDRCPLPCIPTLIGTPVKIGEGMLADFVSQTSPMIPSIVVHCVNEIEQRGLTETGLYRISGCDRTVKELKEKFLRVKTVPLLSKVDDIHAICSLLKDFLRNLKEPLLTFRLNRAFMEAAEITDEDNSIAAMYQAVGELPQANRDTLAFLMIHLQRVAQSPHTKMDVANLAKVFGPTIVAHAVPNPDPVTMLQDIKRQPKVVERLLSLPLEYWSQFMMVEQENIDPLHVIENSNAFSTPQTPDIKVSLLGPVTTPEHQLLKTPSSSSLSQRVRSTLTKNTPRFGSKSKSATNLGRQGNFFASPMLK

inhibition, inactive:
C[C@@H]1CN([C@@H](C)CO)C(=O)CCCn2nncc2CO[C@H]1CN(C)C(=O)OCc1ccccc1 7.03%
CN1CCN(S(=O)(=O)c2cccc(C(=O)N(C)CC(=O)Nc3ccc(F)c(F)c3F)c2)CC1 9.79%
Cc1ccc2nc(SCC(=O)NCc3ccc(F)cc3)nc(=O)n2c1 6.12%
Cc1ccc(C(=O)Nc2ccc(N3CCOCC3)cc2)cc1S(=O)(=O)N1CCCCC1 3.29%
O=c1c2cc(F)ccc2sn1-c1ccc(F)cc1 30.6%
O=c1c2cc(C(F)(F)F)ccc2sn1-c1ccccc1 24.6%
OCCOCCN1CCN(C2=Nc3ccccc3Sc3ccccc32)CC1 -0.15% and -4.72%
OCCOCCN1CCN(C(=S)Nc2ccccc2)CC1 6.01%
COC(=O)C1CCN(Cc2cn(Cc3ccccc3)nc2-c2cc3ccccc3o2)CC1 13.5%
COCCNC(=O)C(OC(=O)c1nsc(Cl)c1Cl)C(C)C (configuration not stated) 10.9%
CCCN(CC(=O)Nc1cc(Cl)ccc1Cl)C(=O)c1ccc(N2CCCC2=O)cc1 3.44%
COc1cc(/C=N/NC(=O)c2cc(-c3cccc(Br)c3)nc3ccccc23)cc(OC)c1O 13.9%
O=C1NC(=S)SC1=Cc1ccc(F)cc1 15.8%
Cc1cc(/C=C2\SC(=S)NC2=O)c(C)n1C 26.3%
O=C1NC(=O)C(=Cc2ccc(Cl)cc2Cl)S1 7.66%
O=C1NC(=S)SC1=Cc1ccc(Cl)cc1 8.39%
O=C1NC(=S)SC1=Cc1cc(Br)ccc1O 16.8%
Cc1nn(C)cc1/C=C1\SC(=S)NC1=O -1.15%
Cc1cccc(NC(=O)CN2C(=O)NC(C)(c3ccc4c(c3)OCO4)C2=O)c1 (configuration not stated) 3.23%
O=C(CSc1ncn[nH]1)N1CCN(c2nnc(-c3ccccc3)c3ccccc23)CC1 11.7%
Cc1cc(C)nc(N/N=C/C2=C(N3CCOCC3)C(=C/c3ccccc3)/CC2)n1 9.21%
COc1ccc(N=C2C(=O)N3c4c(cccc42)C(C)=CC3(C)C)cc1 13.7%
C=CCN(Cc1nc(-c2ccc(OC)cc2)no1)C(=O)c1ccc2c(c1)OCO2 2.96%
Cn1cccc1/C=N/N1CCN(Cc2cccc3ccccc23)CC1 25.4%
Cn1cccc1/C=N/N1CCN(Cc2ccccc2)CC1 23%
Clc1ccc(/C=N/N2CCN(Cc3ccccc3Cl)CC2)cc1 12%
CCN(CC)c1ccc(/C=N/N2CCN(Cc3ccccc3Cl)CC2)cc1 -3.36%
Cc1ccc(NC(=S)NCc2ccc3c(c2)cc(C)n3C)c(C)c1 9.16%
O=C(COC(=O)c1ccc(O)cc1)Nc1cccc(S(=O)(=O)N2CCCCC2)c1 5.81%
C=C(C)c1ccc(C(C)(C)NC(=O)N(Cc2ccccc2)Cc2ccco2)cc1 0.01%
C/C(=C/c1oc2ccc(O)cc2c1[N+](=O)[O-])N(C)C 14.9%
CC(=O)Oc1ccc2oc(/C=C/N(C)C)c([N+](=O)[O-])c2c1 16.9%
O=S1(=O)N=C(Nc2ccc(N3CCOCC3)cc2)c2ccccc21 2.07%
CCN(CC)S(=O)(=O)c1ccc(NC2=NS(=O)(=O)c3ccccc32)cc1 1.99%
CC(=O)Nc1ccc(NC2=CC(=O)CC(C)(C)C2)cc1 7.91%
CC1(C)CC(=O)C=C(Nc2ccc(F)cc2)C1 -10%
N#CCc1ccc(Oc2ccc([N+](=O)[O-])cn2)cc1 5.55%
Cc1oc(-c2ccccc2)nc1C(=O)OCC(=O)NCc1ccc(Cl)cc1 -0.87%
CCCCn1c(N)c(N(CC(C)C)C(=O)c2ccc(Cl)c(S(=O)(=O)N3CCCC3)c2)c(=O)[nH]c1=O 5.8%
COc1cccc(CN2CCCC(C(=O)N3CCCCC3)C2)c1 (configuration not stated) 22.1%
COc1ccc(CN2CCCC(C(=O)N(C)Cc3ccccc3)C2)cc1OC (configuration not stated) 27.7%
COc1ccc(CN2CCCC(C(=O)N3CCCCC3)C2)cc1 (configuration not stated) 26.1%
CN(Cc1ccccc1)C(=O)C1CCCN(Cc2cccc(Cl)c2)C1 (configuration not stated) 3.69%
O=C(C1CCCN(Cc2ccccc2)C1)N1CCCCC1 (configuration not stated) 21.6%
O=C(C1CCCN(Cc2ccc(Cl)cc2)C1)N1CCCCC1 (configuration not stated) 24.9%
O=C(NNC(=O)c1cc2ccccc2o1)c1ccncc1 3.59%
Cc1cc(C[n+]2ccsc2N)c2ncccc2c1 4.36%
NC(=O)CC(NC(=O)c1ccc(Br)cc1)c1ccc(N2CCN(c3ccccn3)CC2)c([N+](=O)[O-])c1 (configuration not stated) 4.07%
O=C(NNC(=O)c1ccc([N+](=O)[O-])cc1)NC1CCCCC1 1.53%
CCCC1NC(=O)c2cccnc2-n2c1nc1ccc(Cl)cc1c2=O (configuration not stated) 13.8%
Cc1ccc(C)c(N2CC(=O)N(c3cc(C)ccc3C)CC2=O)c1 1.32%
Cc1ccc(C)c(-n2nnc3ccccc3c2=O)c1 2.95%
Cc1ccc(N2C(=O)CCC2=O)c(C)c1 4.77%
Cc1ccc(-n2c(C)cc(=O)cc2C)c(C)c1 6.02%
COc1ccccc1NC(=O)C(C)n1cnc2c(oc3nc4c(cc32)CCCC4)c1=O (configuration not stated) -4.17%
COc1ccc(/C=C2/CCCC(C(=O)C(F)(F)F)=C2O)cc1OC 6.67%
CCOC(=O)C(=O)Nc1cc([N+](=O)[O-])ccc1C 0.69%
COc1cc(C(=O)NCCCc2ccccc2)cc(OC)c1OC 5.75%
Cc1ccc(-c2cn3c(=S)[nH]nc3s2)cc1 22.2%
Cc1ccc(-c2n[nH]c(=S)n2C)cc1 14.7%
Cc1cc(CSc2ccccc2C(=O)O)on1 -2.15%
C/C(=N/NC(=O)c1ccc(-c2ccccc2)cc1)c1cc(O)cc(O)c1 14.9%

Reference: PubChem BioAssay AID624330 (Southern Research Specialized Biocontainment Screening …, 2012)
